Tau FP inhib – qHTS for Inhibitors of Tau Fibril Formation, Fluorescence Polarization. Microtubule-associated protein tau (Homo sapiens), P10636. K18 P301L tau heparin fibrillization, Alexa594 FP, 6 h. Potency, µM (titrated, usually from 57.7 µM), most hits filed as inhibitors. 0.39% of 280,000 active; also: nearly all actives have a fitted effect of over 55% in size
Target sequence (P10636 561-689 P618L limits assumed): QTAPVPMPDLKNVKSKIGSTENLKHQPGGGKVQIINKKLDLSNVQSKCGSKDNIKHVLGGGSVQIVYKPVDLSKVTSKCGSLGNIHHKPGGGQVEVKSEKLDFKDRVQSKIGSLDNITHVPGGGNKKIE
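Quantitative HTS format: compounds meet 15 uM recombinant K18 P301L tau and Alexa 594-tau tracer in 100 mM sodium acetate pH 7; 20 uM heparin triggers fibrillization at 37 C over 6 hr; FP gives the signal.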
G9a block – qHTS Assay for Inhibitors of Histone Lysine Methyltransferase G9a; AID 504332, 2011; G9a H3K9 monomethylation, AlphaScreen, 2 h; 8.8% of 350,000 active; Potency, µM (doses to about 102 µM), hits mostly inhibitors; also: nearly all actives have a fitted effect of over 75% in size
Target sequence (Q96KQ7 913-1193 limits assumed): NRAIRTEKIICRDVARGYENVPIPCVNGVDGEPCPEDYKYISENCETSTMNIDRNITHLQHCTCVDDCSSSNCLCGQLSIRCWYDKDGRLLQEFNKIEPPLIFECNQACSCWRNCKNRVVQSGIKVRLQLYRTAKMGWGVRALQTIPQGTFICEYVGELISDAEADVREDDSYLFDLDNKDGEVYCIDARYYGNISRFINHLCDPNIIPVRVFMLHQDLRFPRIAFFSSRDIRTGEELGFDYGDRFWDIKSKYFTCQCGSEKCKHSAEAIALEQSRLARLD
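AlphaScreen read-out: biotin-H3K9 peptide (500 nM) methylation by 20 nM enzyme with 20 uM SAM, 2 h at room temperature after 15 min compound preincubation; anti-monomethyl H3K9 antibody plus donor/acceptor beads, 10 min dark.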
Sfp PPTase inh – qHTS Assay for Inhibitors of Bacillus subtilis Sfp phosphopantetheinyl transferase (PPTase) | Potency, µM, actives largely listed as inhibitors | AID 1490, 2009 | 3.5% of 310,000 active | Biochemical Sfp PPTase activity, qHTS | 4'-phosphopantetheinyl transferase ffp (Bacillus subtilis), Q9F4F7;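 also: the enzyme is Sfp with the accession as filed and its product quenches rhodamine fluorescence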
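With Hepes-Na pH 7.6 buffer containing 10 mM MgCl2, Sfp (15 nM) modified BHQ-2-YbbR (12.5 uM) using rhodamine-CoA (5 uM). Two reads 30 minutes apart at 525/598 nm yielded each well's rate.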
Tau fluor counter – Counterscreen qHTS for Inhibitors of Tau Fibril Formation, Fluorescence Polarization | tau K18 P301L Alexa594 fluorescence, heparin fibrillization | Potency, µM (top dose mostly 57.7 µM) | 0.93% of 280,000 active | AID 1463, 2008; also: nearly all actives have a fitted effect of over 55% in size
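Human tau K18 P301L (15 uM unlabeled, 0.24 uM Alexa 594-labeled) in 100 mM sodium acetate pH 7 with 20 uM heparin, 6 hr at 37 C. ThT 30 uM added, 1 hr ambient; Alexa 594 FP and total fluorescence read at 555/632 nm.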
Tau fibril ThT – qHTS for Inhibitors of Tau Fibril Formation, Thioflavin T Binding | AID 1460, 2008 | 2.1% of 270,000 active | recombinant tau K18 P301L, heparin-induced fibrillization, ThT fluorescence | Potency, µM (highest dose often 57.4 µM), most hits filed as inhibitors; also: nearly all actives have a fitted effect of over 55% in size
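Using a mix of unlabeled (15 uM) and Alexa 594-labeled (0.24 uM) tau K18 P301L, heparin-triggered fibrillization over 6 hr at 37 C was scored by ThT fluorescence.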
Coupling enz – qHTS Assay for Inhibitors of Fructose-1,6-bisphosphate Aldolase from Giardia Lamblia: Coupling assay counterscreen; coupling enzyme system counterscreen, AmpLite Red fluorescence; 0.67% of 290,000 active; AID 2472, 2010; activity change, negative = inhibition, % at 58.2 µM, hits read low; in the data active = activity change below about -30%
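Fluorescence at 525 nm excitation and 598 nm emission measured inhibition of the coupled detection system without aldolase. Compounds (at 57.5 uM final) were preincubated 10 min at room temperature with coupling enzyme reagent before a 20 min substrate/AmpLite Red step.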
Hits are given with their value; 0 = inactive; ? = inconclusive; - = no result given; [ ] = dose if it differs, or a comment. A selection: hits, their analogues and other compounds. The true share with any hit is near 11%. Unless noted, calls follow the shape of the dose curve; as a rule, active = well fitted curve in the direction sought with a large enough effect; inconclusive = small, poorly fitted or top-dose-only effect, or another doubt; inactive = no such curve, though single readings can be large; an effect the other way counts as inactive or inconclusive.

SMILES | Tau FP inhib | G9a block | Sfp PPTase inh | Tau fluor counter | Tau fibril ThT | Coupling enz
O=C(O)C1CCCN1S(=O)(=O)c1cccc(S(=O)(=O)N2CCCC2C(=O)O)c1 (centres undefined) | - | 3.16µM | 0 | - | - | 0
CCOC(=O)CSc1nc2sc(C(=O)O)c(C)c2c(=O)[nH]1 | 0 | 79.4µM | 0 | 0 | 0 | 0
COc1ccccc1-n1c(SCC(=O)NC2CCS(=O)(=O)C2)nc2cc([N+](=O)[O-])ccc21 (centres undefined) | 0 | 0 | 0 | 0 | 0 | 0
COc1ccc(N2C(S)=C(C#N)C(=O)NC2c2ccco2)cc1 (centres undefined) | ? | 35µM | 28µM | 0 | ? | 0
CCCCC(=O)NC(=S)Nc1nnn(CCC)n1 | 0 | 10µM | 14.1µM | 0 | 0 | 0
CC(C)C(=O)OC1=CN(Cc2ccccc2)S(=O)(=O)c2ccccc21 | 0 | 0 | - | 0 | 0 | -
CC(=O)Nc1c(C(=O)Nc2cccc(C)c2)nnn1-c1ccc(C)cc1 | ? | 0 | - | ? | ? | -
COc1cccc(OCc2nnc(SCC(=O)N3c4ccccc4Sc4ccc(Cl)cc43)o2)c1 | ? | 28µM | 0 | 0 | ? | 0
COCCCNC(=O)C(=O)NCC(c1ccc2c(c1)OCO2)N1CCOCC1 (centres undefined) | 0 | 0 | - | 0 | 0 | -
Cc1cccc(-n2c(C)cc(C)c(C#N)c2=O)c1 | 0 | 0 | 0 | 0[2.34 µM] | 0 | 0
CN1/C(=C\C=N\O)C(C)(C)c2ccccc21 | 0 | 0 | 0 | 0 | ? | 0
O=C(O)c1ccc(-c2cccc([N+](=O)[O-])c2)o1 | 0 | 0 | 50µM | 0 | 0 | 0
CCCC/C=C/[C@H](c1ccccc1)[C@H](CO)Cc1cnc2ccccc2c1 | - | - | 0 | - | - | 0
CCN(CC)C(=O)CSC1=C(C#N)C(c2cccs2)C=C(C)N1 (centres undefined) | 0 | 10µM | 50.1µM | 0 | 0 | 0
Cc1ccc(C2/C(=C(/O)c3ccc(Br)cc3)C(=O)C(=O)N2Cc2ccco2)o1 (centres undefined) | 0 | 0 | 3.55µM | 0 | 0 | 0
CCN=c1scc(C)n1/N=C/c1cc(Br)c(O)c(OC)c1 | 0 | 10µM | 0 | ? | ? | 0
Cn1cccc1/C=C(/C#N)C(N)=S | 0 | ? | 0 | 0 | ? | 0
COC(=O)c1ccc(OCC2c3cc(OC)c(OC)cc3CCN2C(=O)c2ccc(F)cc2)cc1 (centres undefined) | 0 | 0 | - | 0 | 0 | -
O=S(=O)(c1ccc(Cl)cc1)c1nc(-c2cccs2)oc1N1CCCCC1 | 0 | 14µM | - | 0 | 0 | -
CCOC(=O)c1[nH]c(C)c(/C(O)=C2\C(=O)C(=O)N(CCN3CCOCC3)C2c2ccco2)c1C (centres undefined) | 0 | 39.8µM | 0 | 0 | 0 | 0
CC(=O)c1ccc(N2CCC(c3cc(-c4ccc(Cl)cc4)n[nH]3)CC2)c([N+](=O)[O-])c1 | ? | 0 | 0 | ? | 4.47µM | 0
CCOC(=O)Cc1csc(CC(N)=O)n1 | 0 | 50µM | ? | 0 | 0 | 0
O=C(O)CCCN1C(=O)/C(=C\c2ccco2)SC1=S | ? | 45µM | 18µM | 0 | 22µM | 0
O=C(CNc1cc(S(=O)(=O)N2CCOCC2)ccc1N1CCCC1)N1CCc2ccccc21 | 0 | 35µM | 0 | 0 | 0 | 0
COCCCNC(=S)Nc1ccc(C)cc1 | 0 | 0 | 0 | 0 | 0 | 0
SMILES | Tau FP inhib | G9a block | Sfp PPTase inh | Tau fluor counter | Tau fibril ThT | Coupling enz
CC1=C(C#N)C(c2ccccc2)C2=C(N1)c1ccccc1C2=O (centres undefined) | 0 | 45µM | 0 | 25µM[quencher] | 13µM | 0
CCn1c(CCNC(=O)c2cccs2)n[nH]c1=S | 0 | ? | 0 | 0 | 0 | 0
O=C1C(Cl)=C(NC(=O)c2ccccc2)C(=O)C(Cl)=C1NC(=O)c1ccccc1 | - | 1.3µM | 0.89µM | - | - | 0
C=CCNC(=O)CSc1ccc(Cl)cc1 | 0 | 0[12.7 µM] | 0 | 0 | 0 | 0
N#CC1=C2SCC(O)(c3ccccc3)N2C(=O)CC1c1ccccc1 (centres undefined) | 0 | 40µM | 56µM | 0 | ? | 0
CC(=O)NC(CC(=O)NNC(=O)c1cccs1)c1ccccc1 (centres undefined) | - | 0[12.7 µM] | - | - | - | -
Cc1c(C(=O)OCCOc2ccccc2)[nH]c2c1C(=O)CC(c1ccccc1Cl)C2 (centres undefined) | ? | 0 | - | 0 | 0 | -
COc1ccc(N2CCN(C(=O)CCc3c[nH]c4ccccc34)CC2)cc1 | 0 | 56µM | 0 | 0 | 0 | 0
